Consider 62 sequences from the supplement of paper PMC3724861.

This excerpt belongs to a sample that is enriched for hits. The hit rate among all sequences tested is not known here. Unmarked numbers belong to inactive results.

This experiment has as its system T1, Caupolican (Caup) homeodomain DNA-binding domain.
T1 sequence: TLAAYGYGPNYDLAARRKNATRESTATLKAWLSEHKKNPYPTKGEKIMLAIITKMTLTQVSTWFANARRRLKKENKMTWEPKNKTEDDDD
Description: PBM E-score (8-mer, recovered from the published 9-mer minima) (E-score (dimensionless, -0.5 to 0.5)); Drosophila protein; higher = stronger relative binding preference, active = 0.31 or more. How it is done:
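Protein binding microarray (PBM): in vitro transcribed/translated Caupolican (Caup) homeodomain DNA-binding domain (residues 214-303) applied at 100 nM to a universal 8-mer PBM array (Agilent AMADID 015681). The 8-mer enrichment score (E-score, range -0.5 to 0.5) was computed, and each 9-mer score is the minimum E-score of its two constituent 8-mers. The E-score is the same for a 9-mer and its reverse complement; 0.31 is the stated binding threshold.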
With GCACTACA, the “PBM E-score” value is 0.176.

For ACATTACT, the “PBM E-score” value is 0.227.

Regarding GCAGTGAC, the “PBM E-score” value is -0.0444.

For the sequence CAATGACA, the “PBM E-score” value was 0.293.

For ATGCCTCA, the “PBM E-score” value is -0.045.

In the case of AGATCATC, the “PBM E-score” value is 0.12.

ACATGCGC: the “PBM E-score” value was 0.288.

Take CCGCGTCC: the “PBM E-score” value is -0.087.

For the sequence ATACATAT, the “PBM E-score” value was 0.344 (active).

AAAACATC: the “PBM E-score” value is 0.305.

ATGTCTTA: the “PBM E-score” value is 0.284.

Take CTTCAGTC: the “PBM E-score” value was -0.0898.

In the case of CTATACAA, the “PBM E-score” value was 0.249.

For AATACAAT, the “PBM E-score” value is 0.226.

Regarding ACTTACAT, the “PBM E-score” value was 0.339 (active).

As to AACATGAA, the “PBM E-score” value was 0.387 (active).

CTTACATA: the “PBM E-score” value is 0.288.

For the sequence GGTGGCCA, the “PBM E-score” value is -0.164.

For CGCATTGA, the “PBM E-score” value is -0.0262.

Consider GATGTGCA, for which the “PBM E-score” value is 0.102.

On to AAACATCA, for which the “PBM E-score” value was 0.279.

With CTGAACAC, the “PBM E-score” value is 0.235.

For the sequence TACATCGA, the “PBM E-score” value is 0.314 (active).

As for CTTATTAC, the “PBM E-score” value was 0.0885.

Consider CAGTGTTA, for which the “PBM E-score” value was 0.24.

For ACAGTACG, the “PBM E-score” value is 0.0926.

Consider AACGAACA, for which the “PBM E-score” value is 0.305.

As for GAAATGTA, the “PBM E-score” value was 0.131.

Regarding AATATACC, the “PBM E-score” value was 0.13.

CTTGAACC: the “PBM E-score” value was 0.00592.

For ACATATAA, the “PBM E-score” value is 0.35 (active).

For the sequence GATCTAGA, the “PBM E-score” value was -0.0194.

With ATCAGTCC, the “PBM E-score” value is -0.143.

Take CAGGCCTC: the “PBM E-score” value is -0.158.

For the sequence ATGAACAT, the “PBM E-score” value was 0.326 (active).

Regarding CTACTACA, the “PBM E-score” value was 0.305.

CAACTCTA: the “PBM E-score” value is -0.0633.

As to AGTACTAT, the “PBM E-score” value is 0.165.

In the case of GGGTACAA, the “PBM E-score” value was 0.242.

As to CCTGTTAG, the “PBM E-score” value is 0.114.

ATTTGTAG: the “PBM E-score” value is 0.239.

Consider TATTACGA, for which the “PBM E-score” value is 0.162.

For AATACACA, the “PBM E-score” value was 0.311 (active).

As to ATTACACA, the “PBM E-score” value was ≥ 0.332 (active).

Consider ATGTTGTG, for which the “PBM E-score” value was 0.282.

For CACACGTA, the “PBM E-score” value was 0.142.

With AGACAACC, the “PBM E-score” value is 0.201.

For ACCACATG, the “PBM E-score” value is 0.212.

On to CTGACAGC, for which the “PBM E-score” value is -0.0248.

With ATTGTCTA, the “PBM E-score” value is 0.194.

With ATGTCAAT, the “PBM E-score” value is 0.359 (active).

As to AATATGTG, the “PBM E-score” value is 0.259.

In the case of AACAACCC, the “PBM E-score” value was 0.247.

Turning to ACAACAAC, the “PBM E-score” value was 0.36 (active).

For the sequence ACCCCTCA, the “PBM E-score” value was -0.091.

On to GACTTGTA, for which the “PBM E-score” value was 0.38 (active).

For the sequence GTGTATTA, the “PBM E-score” value is 0.297.

Turning to CATGACTA, the “PBM E-score” value was 0.198.

Consider CTCGTACC, for which the “PBM E-score” value was 0.0909.

Turning to CAAACACG, the “PBM E-score” value was 0.315 (active).

Regarding CACTAAAG, the “PBM E-score” value is -0.125.

For CGCGTACC, the “PBM E-score” value was -0.0687.
